High-throughput results as filed in PubChem.
The list is not random: actives were taken first. Their share in the collection is about 8.6%.
MARV entry inh = inhibitors of Marburg virus binding or entry into cells. Potency, µM (highest dose often 49.2 µM), for inactives: at the top dose activity change, negative = inhibition, actives largely listed as inhibitors. Marburg virus pseudotype entry/binding inhibition, cell-based. actives 6.5% (n = 18,000). AID 720532
LASV entry inh = Lassa virus entry inhibition; Lassa virus pseudotyped entry inhibition, cell-based qHTS; Potency, µM (titrated, usually from 49.2 µM), inactives show at the top dose activity change, negative = inhibition, actives largely listed as inhibitors; actives 4.1% (n = 18,000); AID 720533
An asterisk follows results filed as active; ? = inconclusive; . = no result given; ! = repeats disagree; [ ] = dose if it differs, or a comment. Calls follow the shape of the full dose curve; tested in HEK293 cells. % is scaled to controls: 0 for no effect and ±100 for the full control effect; potency is read from the fitted curve at half-maximal effect.

SMILES	MARV entry inh	LASV entry inh
CCC(C)c1cc([N+](=O)[O-])cc([N+](=O)[O-])c1OC(=O)OC(C)C (stereo not drawn)	?	18µM*
CCN(CC)CCNC(=O)COc1ccc(Cl)cc1	-28%	4%
COc1cccc(CS(=O)(=O)c2ccccc2)c1	10%	2%
COC(=O)c1ccc(CN2CCOc3ccc(C(O)c4cccnc4)cc3C2)cc1 (stereo not drawn)	-20%	3%
CC[C@](N)(CCC(=O)O)C(=O)O	25%	21%
COc1cc(N2CCN(C(C)C)CC2)ccc1Nc1nc(Nc2cccc(F)c2C(=O)O)c2cc[nH]c2n1	-21%	-4%
Fc1ccc(C(c2ccc(F)cc2)N2CCN(C/C=C/c3ccccc3)CC2)cc1	2.5µM*	32µM*!
COC(=O)[C@@]1(C=C[C@@H](C)[C@H](OC)c2ccccc2Br)[C@@H]2OCCC[C@@H]21	-4%[8.59 µM]	-8%[8.59 µM]
CCOC(=O)NN=C1C[C@@H](O)[C@@H](O)[C@@H]2[C@H]3C(=O)N(c4ccc(F)cc4F)C(=O)[C@@H]3CC[C@H]12	-21%[8.59 µM]	9%[8.59 µM]
CC[N+](CC)(CCCNC1=CC(=O)C(NCCC[N+](CC)(CC)Cc2ccccc2)=CC1=O)Cc1ccccc1	1%	-1%
O=C(NC[C@@H]1CCCN2CCCC[C@H]12)c1cnn(-c2nccc(-c3cc4ccccc4o3)n2)c1C1CC1	11µM*	?
CCC(=O)N[C@@H]1c2ccccc2C2(CCN(Cc3[nH]c4c(Cl)cccc4c3C)CC2)[C@H]1OC	11µM*	25µM*
CC(=O)C1=C(C)N(Cc2ccco2)C(=O)NC1c1ccccc1 (stereo not drawn)	-1%[8.59 µM]	5%[8.59 µM]
Nc1ccn([C@@H]2O[C@H](CO)[C@@H](O)[C@H]2O)c(=O)n1	8%	-6%
COc1cccc(-c2cc(=O)c3cc(O)ccc3o2)c1	-4%	?
OCCCNCc1cc2cc3c(cc2nc1N1CCN(c2cccc(Cl)c2)CC1)OCO3	-10%	-21%
COCc1cc2cc3c(cc2c2c(C(=O)OC)c(C(=O)OC)c(C(=O)OC(C)(C)C)n12)OCO3	-27%[8.59 µM]	.
NCCC[C@@H](CC(=O)N[C@@H]1CCNC[C@H]1C(=O)N[C@H](CC(=O)N[C@@H](CCC(=O)O)CC(=O)O)Cc1c[nH]c2ccccc12)NC(=O)C[C@H](Cc1c[nH]c2ccccc12)NC(=O)[C@@H]1CNCC[C@H]1N	24%	2%
Nc1ncc(-c2cccc(S(N)(=O)=O)c2)c2scc(-c3ccc(F)c(Cl)c3)c12	3.1µM*	?
Cc1cc(C)n2nc(C(=O)NCC3Cc4cccc(-c5ccc(S(C)(=O)=O)cc5)c4O3)cc2n1 (stereo not drawn)	-2%	?
COCC=CC1=CC2=CC(=O)C(C)(OC(=O)c3cnc4ccccc4n3)C(=O)C2=CN1Cc1ccc(OC)cc1 (stereo not drawn)	-2%[8.59 µM]	11%[8.59 µM]
CCN1C(=O)[C@@H]2[C@H]3[C@H](O)[C@H](O)CC(=NOC[C@@H](O)COCc4ccco4)[C@@H]3CC[C@H]2C1=O	-22%[8.59 µM]	1%[8.59 µM]
COC(=O)CC=C1c2ccc(OC)cc2[C@@H](OC)[C@@H]1C	4%[8.59 µM]	.
CC(=O)[C@]12[C@H](c3ccccc3)[C@@H]3CCN(C(=O)N[C@H]1c1ccccc1)[C@@]32C	-11%[8.59 µM]	-1%[8.59 µM]
CC(C)N=C(N)/N=C(\N)Nc1ccc(Cl)cc1	-4%[17.8 µM]	0%[17.8 µM]
SMILES	MARV entry inh	LASV entry inh
C=CCC(O)(/C=C/c1ccccc1)c1ccccc1 (stereo not drawn)	17%	3%
NC1CCCC[C@H]1N (stereo partly drawn)	13%	-4%
COc1cc(/C=C\c2ccc(OC)cc2OC)cc(OC)c1	-9%	-5%
CC[C@@H](C(=O)[C@@H](C)[C@@H](O)[C@H](C)[C@@H]1O[C@@H]([C@@H](CC)C(=O)O)CC[C@@H]1C)[C@H]1O[C@]2(C=C[C@@H](O)[C@]3(CC[C@@](C)([C@H]4CC[C@](O)(CC)[C@H](C)O4)O3)O2)[C@H](C)C[C@@H]1C	-79%	3.2µM*
COCCNC(=O)COc1ccc(OCCNC[C@H](O)COc2ccccc2)cc1	-8%	-1%
CCCCN(CC)CCOc1cccc2ccccc12	10µM*	?
COc1cc(=O)n2c(c1C(=O)N(C)Cc1cscn1)CCN(Cc1ccc3c(c1)OCCO3)CC2	18%	-3%
COc1ccc(CCNC(=O)C(=O)c2c[nH]c3ccccc23)cc1	-3%	3.5µM*
CCCCCc1cc(O)c2c(c1)OC(C)(C)[C@@H]1CCC(C)=C[C@@H]21	-23%	35µM*
Cc1cnc(-n2ncc(C(=O)NCc3ccncc3)c2C2CC2)nc1-c1cccs1	-14%	-6%
C[C@@H](O)C(N)C(=O)O (stereo partly drawn)	-9%	-2%
COC(=O)C1=CO[C@@H](C)[C@H]2CN3CCc4c([nH]c5ccccc45)[C@@H]3C[C@H]12	?	-5%[17.8 µM]
Cc1c(C(=O)NCC2(N3CCCCC3)CCCC2)cnn1-c1nccc(-c2ccccc2F)n1	-18%	-9%
CCCCC/C=C\C/C=C\C/C=C\CCCCCCC(=O)NC(C)C(=O)O (stereo not drawn)	-4%	3%
Oc1ccc2c3c1O[C@H]1c4oc5ccccc5c4C[C@@]4(O)C(C2)N(CC2CC2)CC[C@]314	14µM*	?
COc1ccc(C2/C=C\CC(OCc3ccccc3)CC(=O)N2Cc2cccc(F)c2)cc1 (stereo not drawn)	-20%	?
COC(=O)c1c(OCc2cccnc2)cc(=O)n2c1CCN(Cc1cc3c(cc1Cl)OCO3)CC2	-19%	-20%
CCCCCCCCNS(=O)(=O)CCNCc1ccccc1	21%	32%
Cc1ccccc1CN1[C@@H](CC(C)C)COc2c(Cl)cccc2S1(=O)=O	-24%	15%
Cc1ncc2c(c1CNC(=O)c1ccccc1F)CCN(C(=O)c1ccc3c(c1)OCCO3)C2	5%	?
C=CCN1CC(COCCCC)Oc2ccc(Cl)cc2S1(=O)=O (stereo not drawn)	25%	-23%
CSc1ncnc2c1ncn2C1OC(CO)C(O)C1O (stereo not drawn)	0.5µM*	0.35µM*
CC[C@H](C)[C@H](NC(=O)CNC(=O)[C@H](CCCNC(=N)N)NC(=O)[C@H](CO)NC(=O)[C@H](C)NC(=O)[C@H](Cc1ccc(O)cc1)NC(=O)[C@H](Cc1c[nH]c2ccccc12)NC(=O)[C@H](C)NC(=O)[C@@H]1CCCN1C(=O)[C@H](CC(N)=O)NC(=O)[C@@H](NC(=O)[C@H](CC(=O)O)NC(=O)[C@@H]1CCCN1C(=O)[C@@H](N)[C@@H](C)O)[C@@H](C)CC)C(=O)N[C@@H](CCCNC(=N)N)C(=O)N1CCC[C@H]1C(=O)N[C@H](C(=O)NCC(=O)N[C@@H](CCCNC(=N)N)C(=O)N[C@@H](Cc1ccccc1)C(N)=O)C(C)C	-9%	-1%
Cc1cccc(CNC(=O)c2cnn(-c3nccc(-c4ccccc4C(F)(F)F)n3)c2C)n1	-14%	0%
CC(=O)OC[C@H]1O[C@H](CC=NO[C@@H](C)c2cn([C@H](CO)Cc3ccccc3)nn2)C=C[C@@H]1OC(C)=O	34%[8.59 µM]	.
SMILES	MARV entry inh	LASV entry inh
c1ccc(COC[C@H]2CO2)cc1	10%	4%
COc1cc([C@@H]2c3cc4c(cc3C(OC3OC5COC(C)OC5C(O)C3O)C3COC(=O)[C@@H]32)OCO4)cc(OC)c1O (stereo partly drawn)	25µM*	7.9µM*
COc1ccc2c3c(c(=O)oc2c1)[C@H]1O[C@](c2ccsc2)(Cc2cc(C#N)ccc21)O3	-14%[8.59 µM]	-8%[8.59 µM]
C=CCNC(=O)N1CCc2nc(-c3ccccc3)c3c(c2C1)CO[C@@H](C)C3	-29%[8.59 µM]	6%[8.59 µM]
COc1ccc2c(c1)OC(C)(C)C(c1ccccc1)C2c1ccc(OCCN2CCCC2)cc1 (stereo not drawn)	4.5µM*	?
COc1ccccc1CNc1ncnc2ccc(-c3ccccc3CN(C)C)cc12	20µM*	-6%
C[C@H]1O[C@@H](O[C@H]2[C@@H](O)C[C@H](O[C@H]3[C@@H](O)C[C@H](O[C@H]4CC[C@@]5(C)[C@H](CC[C@@H]6[C@@H]5C[C@@H](O)[C@]5(C)[C@@H](C7=CC(=O)OC7)CC[C@]65O)C4)O[C@@H]3C)O[C@@H]2C)C[C@H](O)[C@@H]1O	?	4µM*
COc1ccccc1CNc1nc(-c2ccccc2CN(C)C)nc2ccccc12	11µM*	?
O=c1[nH]c2ccccc2n1C1CCN(Cc2ccc(-c3[nH]c4cc5ncnc5cc4nc3-c3ccccc3)cc2)CC1	7.1µM*	18µM*
CC[C@H](C)[C@H](NC(=O)[C@H](CC(=O)O)NC(=O)[C@H](CC(C)C)NC(=O)[C@H](Cc1cnc[nH]1)NC(=O)[C@H](C)NC(=O)[C@H](Cc1ccccc1)NC(=O)[C@H](Cc1ccc(O)cc1)NC(=O)[C@@H](NC(=O)[C@H](C)NC(=O)[C@H](CCC(=O)O)NC(=O)[C@H](CCC(=O)O)NC(=O)[C@H](CC(=O)O)NC(=O)CCC(=O)O)C(C)C)C(=O)N[C@H](C(=O)N[C@@H](Cc1c[nH]c2ccccc12)C(=O)O)[C@@H](C)CC	?	-3%
COc1ccc(-n2c(CCNC(=O)c3ccccc3C(F)(F)F)nnc2SC)cc1	8%	-2%
C[C@@](N)(C(=O)O)c1ccc(S(=O)(=O)O)cc1	11%	4%
COC(=O)C1=C(C)NC(C)=C(C(=O)OCCSc2ccccc2)C1C (stereo not drawn)	?	13µM*
C1CCC(C(CC2CCCCN2)C2CCCCC2)CC1 (stereo not drawn)	4µM*	?
COc1ccc(COc2cc(-c3cccc(OC)c3)nc3ccc(NC(=O)c4ccccc4)cc23)cc1	?	10µM*
OC(CCN1CCCCC1)(c1ccccc1)c1ccccc1	8.9µM*	?
CN1[C@@H]2CC[C@H]1CC(O[C@@H](c1ccccc1)c1ccc(Cl)cc1)C2 (stereo partly drawn)	4.5µM*	10µM*
